The values below come from ChEMBL document CHEMBL1961873, “Compounds: GSK PKIS; Assays: Nanosyn kinase panel” (2012).

Experiment [1] concerns the target Ribosomal protein S6 kinase alpha-6 (Homo sapiens) (UniProt Q9UK32). Conditions: at 1 µM.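 Note: each value is a mean inhibition of RSK4 from a GSK PKIS panel screen.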
The target of experiment [2] is T1, Serine/threonine-protein kinase Sgk1 (Homo sapiens) (UniProt O00141).
T1 sequence (whole entry): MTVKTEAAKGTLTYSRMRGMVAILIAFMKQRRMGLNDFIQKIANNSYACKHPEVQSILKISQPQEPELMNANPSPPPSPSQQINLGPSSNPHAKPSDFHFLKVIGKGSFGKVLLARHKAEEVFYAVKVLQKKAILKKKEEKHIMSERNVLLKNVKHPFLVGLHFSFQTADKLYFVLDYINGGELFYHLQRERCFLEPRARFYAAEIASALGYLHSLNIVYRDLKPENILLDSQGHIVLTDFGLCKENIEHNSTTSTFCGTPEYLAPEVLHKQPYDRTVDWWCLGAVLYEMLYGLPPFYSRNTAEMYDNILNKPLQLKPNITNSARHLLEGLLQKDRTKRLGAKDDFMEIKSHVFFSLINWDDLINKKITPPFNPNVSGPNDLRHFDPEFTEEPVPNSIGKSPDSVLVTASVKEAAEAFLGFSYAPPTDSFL
Conditions: at 0.1 µM.

Experiment [3] has as its target T1, Serine/threonine-protein kinase Sgk1 (Homo sapiens). Conditions: at 1 µM.
Experiment [4] has as its target T2, Serine/threonine-protein kinase Sgk2 (Homo sapiens) (UniProt Q9HBY8).
T2 sequence (whole entry): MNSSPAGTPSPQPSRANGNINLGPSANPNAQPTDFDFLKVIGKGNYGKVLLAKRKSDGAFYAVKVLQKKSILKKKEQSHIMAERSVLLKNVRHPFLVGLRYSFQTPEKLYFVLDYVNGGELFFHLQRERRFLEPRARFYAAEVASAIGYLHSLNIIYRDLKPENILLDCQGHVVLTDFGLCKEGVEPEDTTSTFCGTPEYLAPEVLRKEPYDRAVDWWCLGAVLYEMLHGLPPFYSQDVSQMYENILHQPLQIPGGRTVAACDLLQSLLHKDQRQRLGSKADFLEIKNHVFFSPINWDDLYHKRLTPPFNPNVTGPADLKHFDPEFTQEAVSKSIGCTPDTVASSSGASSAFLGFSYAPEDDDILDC
Conditions: at 0.1 µM.

In experiment [5] the target is T2, Serine/threonine-protein kinase Sgk2 (Homo sapiens). The following applies: at 1 µM.
The target in experiment [6] is T3, Serine/threonine-protein kinase Sgk3 (Homo sapiens) (UniProt Q96BR1).
T3 sequence (whole entry): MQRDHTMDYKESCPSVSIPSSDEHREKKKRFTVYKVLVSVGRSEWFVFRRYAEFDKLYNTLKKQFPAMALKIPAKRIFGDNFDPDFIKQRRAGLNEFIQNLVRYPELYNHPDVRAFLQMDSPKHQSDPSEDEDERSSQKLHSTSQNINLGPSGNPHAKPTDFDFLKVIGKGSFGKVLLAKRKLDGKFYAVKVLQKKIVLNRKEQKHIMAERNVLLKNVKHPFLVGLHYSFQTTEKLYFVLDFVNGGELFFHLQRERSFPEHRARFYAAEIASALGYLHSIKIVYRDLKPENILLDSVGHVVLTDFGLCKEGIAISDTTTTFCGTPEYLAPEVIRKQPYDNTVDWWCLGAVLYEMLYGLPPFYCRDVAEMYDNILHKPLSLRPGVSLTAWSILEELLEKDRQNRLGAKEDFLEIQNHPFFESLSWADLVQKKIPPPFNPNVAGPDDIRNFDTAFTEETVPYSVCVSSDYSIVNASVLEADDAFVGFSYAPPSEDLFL
Conditions: at 0.1 µM.

Experiment [7] deals with T3, Serine/threonine-protein kinase Sgk3 (Homo sapiens). The following applies: at 1 µM.
Experiment [8] addresses 5'-AMP-activated protein kinase catalytic subunit alpha-1 (Homo sapiens) (UniProt Q13131). The following applies: at 0.1 µM.
Experiment [9] shares this target. Conditions: at 1 µM.
Experiment [10] deals with 5'-AMP-activated protein kinase catalytic subunit alpha-2 (Homo sapiens) (UniProt P54646). Conditions: at 0.1 µM.
Chain of 5'-AMP-activated protein kinase catalytic subunit alpha-2 (Homo sapiens) (P54646 whole entry, looked up): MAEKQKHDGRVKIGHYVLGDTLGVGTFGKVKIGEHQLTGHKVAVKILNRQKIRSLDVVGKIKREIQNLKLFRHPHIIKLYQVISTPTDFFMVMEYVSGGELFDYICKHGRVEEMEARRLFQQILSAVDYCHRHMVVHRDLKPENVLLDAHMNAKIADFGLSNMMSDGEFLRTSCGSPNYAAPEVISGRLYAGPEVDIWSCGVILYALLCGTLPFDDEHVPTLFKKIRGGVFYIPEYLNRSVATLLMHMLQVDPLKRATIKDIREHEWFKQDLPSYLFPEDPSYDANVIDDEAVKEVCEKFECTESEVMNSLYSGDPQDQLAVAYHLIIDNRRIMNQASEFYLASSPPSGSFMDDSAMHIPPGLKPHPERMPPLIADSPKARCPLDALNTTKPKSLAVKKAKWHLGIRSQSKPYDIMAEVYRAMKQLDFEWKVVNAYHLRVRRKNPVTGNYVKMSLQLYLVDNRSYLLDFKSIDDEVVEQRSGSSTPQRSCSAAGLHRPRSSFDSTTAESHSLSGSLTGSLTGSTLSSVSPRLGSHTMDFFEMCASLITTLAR

Chain of Ribosomal protein S6 kinase alpha-6 (Homo sapiens) (Q9UK32 whole entry): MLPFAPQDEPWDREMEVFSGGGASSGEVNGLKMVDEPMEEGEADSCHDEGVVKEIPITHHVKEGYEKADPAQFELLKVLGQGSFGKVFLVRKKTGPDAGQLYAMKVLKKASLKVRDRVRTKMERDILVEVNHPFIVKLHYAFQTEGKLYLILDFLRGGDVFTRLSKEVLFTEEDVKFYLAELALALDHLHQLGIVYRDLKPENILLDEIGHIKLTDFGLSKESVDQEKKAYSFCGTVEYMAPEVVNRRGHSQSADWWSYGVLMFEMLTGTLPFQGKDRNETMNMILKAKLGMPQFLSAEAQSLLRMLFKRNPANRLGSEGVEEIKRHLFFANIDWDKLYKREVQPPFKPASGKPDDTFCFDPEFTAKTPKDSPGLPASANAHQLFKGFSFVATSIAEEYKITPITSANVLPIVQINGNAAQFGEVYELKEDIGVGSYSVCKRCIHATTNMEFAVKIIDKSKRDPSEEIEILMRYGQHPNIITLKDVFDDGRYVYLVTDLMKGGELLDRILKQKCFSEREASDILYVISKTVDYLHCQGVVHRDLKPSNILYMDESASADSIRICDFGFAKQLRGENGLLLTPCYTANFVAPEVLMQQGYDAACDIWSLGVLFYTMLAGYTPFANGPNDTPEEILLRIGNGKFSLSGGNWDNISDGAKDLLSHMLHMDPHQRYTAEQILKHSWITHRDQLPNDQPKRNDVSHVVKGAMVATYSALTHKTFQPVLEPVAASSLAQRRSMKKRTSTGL
Chain of 5'-AMP-activated protein kinase catalytic subunit alpha-1 (Homo sapiens) (Q13131 whole entry, looked up): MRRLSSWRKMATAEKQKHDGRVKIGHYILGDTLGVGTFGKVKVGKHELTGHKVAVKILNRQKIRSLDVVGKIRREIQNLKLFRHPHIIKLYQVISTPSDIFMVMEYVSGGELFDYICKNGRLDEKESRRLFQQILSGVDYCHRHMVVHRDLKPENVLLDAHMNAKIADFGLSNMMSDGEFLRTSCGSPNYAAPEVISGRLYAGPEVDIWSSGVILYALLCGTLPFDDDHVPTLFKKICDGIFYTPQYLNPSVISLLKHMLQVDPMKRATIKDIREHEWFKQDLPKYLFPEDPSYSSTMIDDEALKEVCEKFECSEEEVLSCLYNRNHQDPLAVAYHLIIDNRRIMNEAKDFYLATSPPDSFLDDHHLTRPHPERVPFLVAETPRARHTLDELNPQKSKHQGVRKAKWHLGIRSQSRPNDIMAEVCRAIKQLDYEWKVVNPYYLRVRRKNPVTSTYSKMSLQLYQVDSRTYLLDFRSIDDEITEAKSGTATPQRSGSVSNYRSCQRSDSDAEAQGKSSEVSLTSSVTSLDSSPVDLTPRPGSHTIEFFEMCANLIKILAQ

One may read the inhibition as the change of the read-out against control, counted positive when it falls. As for `NC(=O)c1cccc(Nc2nccc(Nc3cccc4[nH]ncc34)n2)c1`, the inhibition in experiment [1] is 9.04%; in experiment [2], -1.84%; in [3], 1.71%; in experiment [4], -4.35%; in experiment [5], -0.81%; in experiment [6], -4.06%. In addition, the inhibition in [7] was -1.36%; in [8], 3.35%; in experiment [9], 18.5%; in experiment [10], 2.4%.

As to `COc1cc(C)c(NC(=O)CN(C)C)cc1Nc1nc(Nc2cccc(F)c2C(N)=O)c2cc[nH]c2n1`, the inhibition in experiment [1] is 23.1%; in [2], 1.87%; in [3], -1.3%; in experiment [4], 1.44%; in experiment [5], 0.65%; in experiment [6] it was 0.69%. The inhibition came to 0.16% in experiment [7], 1.03% in experiment [8], 0.78% in experiment [9] and 1.06% in [10].

Regarding `O=C1NC(=O)C(N2CCc3ccccc32)=C1c1ccc(Cl)cc1`, the inhibition in [1] came out at 1.19%; in experiment [2], 2.14%; in experiment [3], 2.97%; in experiment [4], 2.07%; in experiment [5] it was 1.86%; in [6] it was 3.22%. The inhibition in experiment [7] was 3%; in [8], 0.74%; in experiment [9], 4.36%; in [10], 4.52%.

In the case of `CCn1c(-c2nonc2N)nc2cnc(Oc3cccc(NC(=O)c4ccc(OCCN5CCOCC5)cc4)c3)cc21`, the inhibition in [1] worked out at 13.8%; in [2], 7.56%; in experiment [3] it was 34.7%; in [4], 15.7%; in experiment [5], 58.5%; in [6], 36.3%. The inhibition in [7] came to 74.3%; in [8], 2.28%; in [9] it was 2.06%; in experiment [10], 2.76%.

Regarding `Nc1nc(-c2ccc3c(c2)C(=Cc2cc(Br)c(O)c(Br)c2)C(=O)N3)cs1`, the inhibition in experiment [1] is 2.87%; in experiment [2], 0.99%; in [3] it was 0.56%; in experiment [4] it was 0.38%; in experiment [5], 2.1%; in experiment [6] it was -0.67%. The inhibition in [7] was -0.04%; in experiment [8], -0.3%; in [9], 6.79%; in experiment [10], 3.28%.

In the case of `CNC(=O)c1cncc(/C=C/c2c(Cl)cccc2Cl)c1`, the inhibition in [1] was 1.63%; in experiment [2], -0.87%; in [3], -0.45%; in [4], 0.49%; in [5] it was 0.48%; in [6], 1.43%. Besides, the inhibition in experiment [7] came out at 2.18%; in experiment [8], 2.85%; in experiment [9], 3.59%; in experiment [10], 6.15%.

Consider `CCCN1CCC(Oc2cc(Nc3nc(Nc4cccc(F)c4C(N)=O)c4cc[nH]c4n3)c(OC)cc2Cl)CC1`, for which the inhibition in experiment [1] was 4.14%; in experiment [2] it was 0.54%; in experiment [3], 0.96%; in [4], 0.41%; in [5], 1.93%; in experiment [6] it was -0.88%. The inhibition was -2.21% in experiment [7], 3.28% in experiment [8], 8.12% in experiment [9] and 1.83% in experiment [10].

For `N#Cc1c(NC(=O)c2cccc3ccccc23)sc2c1CCCC2`, the inhibition in [1] is 1.27%; in experiment [2], 3.76%; in [3], 0.45%; in [4], 1.09%; in experiment [5], 1.34%; in experiment [6], 1.65%. Also, the inhibition in [7] was 2.42%; in [8] it was 1.14%; in experiment [9], 2.66%; in [10], 3.83%.

With `CC(C)=Cc1cccc2c1/C(=N/Nc1ccc(S(N)(=O)=O)cc1)C(=O)N2`, the inhibition in experiment [1] was 13.6%; in experiment [2], 0.34%; in experiment [3], 5.74%; in experiment [4], -2.99%; in experiment [5], 3.04%; in experiment [6], 0.02%. Further, the inhibition in experiment [7] turned out to be 0.72%; in experiment [8], 13.9%; in experiment [9] it was 56.6%; in [10], 3.74%.

In the case of `NS(=O)(=O)c1cccc(-c2ccc3c(NC(=O)C4CC4)n[nH]c3c2)c1`, the inhibition is 0.54% in experiment [1]; 1.71% in experiment [2]; 2.69% in [3]; 3.21% in experiment [4]; -4.4% in experiment [5]; 0.09% in [6]. The inhibition was 0.67% in experiment [7], -0.48% in experiment [8], 0.34% in experiment [9] and 3.53% in experiment [10].

Consider `CCn1c(-c2nonc2N)nc2c(C#CC(C)(C)O)nc(OC[C@@H](N)c3ccccc3)cc21`, for which the inhibition in [1] worked out at 17.5%; in experiment [2], 0.38%; in [3], 3.01%; in [4] it was 2.41%; in [5], 10.3%; in experiment [6], 43.1%. In addition, the inhibition was 60.4% in experiment [7], 26.6% in experiment [8], 66.9% in experiment [9] and 4.59% in experiment [10].

In the case of `Nc1ncnc2occ(-c3ccc(NC(=O)Nc4cccc(C(F)(F)F)c4)cc3)c12`, the inhibition in experiment [1] is 9.85%; in experiment [2], 4.14%; in experiment [3] it was 3.96%; in experiment [4] it was 3.57%; in experiment [5], 4.73%; in experiment [6], 6.15%. Also, the inhibition came out at 2.94% in [7], 1.82% in experiment [8], 5.16% in experiment [9] and 2.97% in experiment [10].

Regarding `CC1=C(C(=O)Nc2ccc3[nH]ncc3c2)C(c2ccc3ccccc3c2)CC(=O)N1` (stereo not given), the inhibition in experiment [1] turned out to be 7.45%; in experiment [2] it was 2.12%; in [3] it was 7.38%; in experiment [4], 3%; in experiment [5], 16.6%; in [6] it was 1.33%. Also, the inhibition in experiment [7] is 10.3%; in experiment [8] it was 7.34%; in experiment [9], 41%; in experiment [10] it was 2.46%.

With `Cc1ccc(NC(=O)c2ccnc(N3CCCC3)c2)cc1-c1ccc(C(=O)NCC2CC2)cc1`, the inhibition in experiment [1] turned out to be 4.24%; in experiment [2], 5.73%; in experiment [3], 4.14%; in experiment [4] it was 2.67%; in experiment [5], 6.84%; in experiment [6], 1.32%. Also, the inhibition in [7] worked out at 1.99%; in [8], 6.18%; in experiment [9], 7.1%; in experiment [10], 6.89%.

Regarding `COc1ccc(-c2ccncc2)cc1C(N)=O`, the inhibition was found to be 3.03% in experiment [1]; 2.81% in [2]; 3.03% in [3]; 2.33% in experiment [4]; 1.26% in experiment [5]; 2.05% in experiment [6]. Also, the inhibition was 6.23% in experiment [7], 2.82% in experiment [8], 5.78% in [9] and 7.48% in experiment [10].

As to `CN(C)c1cc2c(Nc3ccc4nc(Cc5ccccc5)[nH]c4c3)ncnc2cn1`, the inhibition is 3.9% in experiment [1]; 3.83% in [2]; 2.79% in [3]; 2.52% in [4]; 6.52% in experiment [5]; 3.71% in experiment [6]. For the same compound, the inhibition is 4.16% in experiment [7], 4.31% in [8], 3.22% in [9] and 4.92% in experiment [10].

In the case of `CC1=C(C(=O)Nc2ccc3[nH]ncc3c2)C(c2ccc(Cl)c(Cl)c2)CC(=O)N1` (stereo not given), the inhibition in [1] was 5.82%; in experiment [2], 0.54%; in experiment [3] it was 6.57%; in [4], 0.96%; in experiment [5], 8.76%; in experiment [6] it was 1.38%. The inhibition came out at 10.8% in experiment [7], 6.35% in experiment [8], 34.8% in experiment [9] and 1.12% in experiment [10].
